Experimental findings from PubChem BioAssay (NCI) are described below.

Compounds without any hit were thinned out: in the full panel of roughly 83,000, 20% have a hit.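 Treatment: one concentration, 48 hours, 96-well format. Scoring: percent growth, with anything below 10 considered active.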 Unmarked numbers belong to inactive results. Calls of active or inactive are those of the source.

Among the test systems are DU-145 prostate; K-562 leukemia; MALME-3M melanoma; MDA-MB-231 breast; RXF 393 renal; SF-268 CNS; SF-295 CNS; SF-539 CNS; UACC-257 melanoma; M14 melanoma.
What all share (test): NCI-60 one-dose screen, 48 h (100 = growth as untreated, 0 = no growth, -100 = all killed)
Details in all cases: 10 µM unless noted

In the case of `Cn1c2c(cc(S(=O)(=O)c3ccccc3)c1=O)CCc1c-2cnn1-c1ccccc1Cl`, the growth in the assay on DU-145 prostate was 120%; with K-562 leukemia it was 95.5%; with MALME-3M melanoma, 108%; with MDA-MB-231 breast it was 101%; with RXF 393 renal it was 111%; in the assay on SF-268 CNS, 106%. In addition, the growth in the assay with SF-295 CNS is 87.9%; in the assay on SF-539 CNS, 90.2%; in the assay on UACC-257 melanoma, 89.8%; in the assay with M14 melanoma, 110%.
As for `COc1ccc(/C=C(\C#N)c2cc3ccccc3n2C)cc1`, the growth is 2.99% (active) in the assay on DU-145 prostate; 7.26% (active) with K-562 leukemia; 60.8% in the assay on MALME-3M melanoma; 31% in the assay with MDA-MB-231 breast; -6.28% (active) in the assay on RXF 393 renal; 47.5% with SF-268 CNS. For the same compound, the growth with SF-295 CNS is 9.9% (active); in the assay with SF-539 CNS it was -15.9% (active); with UACC-257 melanoma, 72.6%; in the assay on M14 melanoma, 6.61% (active).
As for `c1ccc(-c2n(Cc3ccc4ccccc4n3)c3ccccc3[n+]2Cc2ccc3ccccc3n2)cc1`, the growth in the assay on DU-145 prostate was 17.5%; with K-562 leukemia, 2.99% (active); in the assay with MALME-3M melanoma, -24.6% (active); in the assay with MDA-MB-231 breast, -13.1% (active); with RXF 393 renal, -4.06% (active); in the assay on SF-268 CNS, 5.9% (active). In addition, the growth is -9.19% (active) with SF-295 CNS, 7.88% (active) in the assay with SF-539 CNS, -2.75% (active) with UACC-257 melanoma and -14.9% (active) in the assay on M14 melanoma.
For the compound `Cc1nc2ccc(Cl)cc2n1C`, the growth with DU-145 prostate is 115%; with K-562 leukemia, 92.4%; with MALME-3M melanoma it was 106%; in the assay with MDA-MB-231 breast, 118%; in the assay with RXF 393 renal, 101%; in the assay with SF-268 CNS, 103%. The growth was 104% in the assay with SF-295 CNS, 106% with SF-539 CNS, 100% in the assay on UACC-257 melanoma and 106% in the assay with M14 melanoma.
As to `CCOC(=O)C1=C(C)N2C(=NC3=C(CCCC/C3=C\c3ccccc3)C2c2ccccc2)S1` (centres undefined), the growth is 105% in the assay with DU-145 prostate; 99.2% in the assay with K-562 leukemia; 86.7% in the assay on MALME-3M melanoma; 107% in the assay with MDA-MB-231 breast; 88.3% in the assay on RXF 393 renal; 99.2% with SF-268 CNS. Further, the growth with SF-295 CNS was 74%; in the assay on SF-539 CNS it was 99.3%; in the assay on M14 melanoma, 95.9%.
Turning to `COc1ccc(/C=N/OCC(O)CN2CCC(O)CC2)cc1OC1CCCC1` (centres undefined), the growth in the assay with DU-145 prostate is 109%; in the assay with K-562 leukemia, 100%; in the assay on MALME-3M melanoma, 108%; in the assay with MDA-MB-231 breast it was 99.7%; with RXF 393 renal, 115%; in the assay on SF-268 CNS, 94.7%. The growth with SF-295 CNS is 104%; with SF-539 CNS, 101%; in the assay with UACC-257 melanoma, 109%; in the assay on M14 melanoma, 94.3%.
Turning to `Nc1cc2[nH]c(=O)c3ccccc3c2cc1Br`, the growth with DU-145 prostate was 77%; in the assay on K-562 leukemia, 95%; with MALME-3M melanoma, 102%; in the assay on MDA-MB-231 breast it was 53.2%; in the assay on RXF 393 renal it was 85.4%; with SF-268 CNS it was 86.3%. For the same compound, the growth in the assay on SF-295 CNS is 95.6%; with SF-539 CNS it was 74.6%; in the assay on UACC-257 melanoma, 109%; in the assay with M14 melanoma, 83.3%.
On to `O=[N+]([O-])c1cc2c(cc1Br)C1C(C3C2C(Cl)(Cl)C(Cl)=C(Cl)C3(Cl)Cl)C(Cl)(Cl)C(Cl)=C(Cl)C1(Cl)Cl` (centres undefined), for which the growth was 108% with DU-145 prostate; 105% in the assay on K-562 leukemia; 80.8% with MALME-3M melanoma; 108% in the assay with MDA-MB-231 breast; 96.9% in the assay on RXF 393 renal; 102% with SF-268 CNS. The growth with SF-295 CNS was 95.8%; with SF-539 CNS, 94.9%; in the assay on UACC-257 melanoma it was 92.9%; in the assay with M14 melanoma it was 90.6%.
As to `COc1ccc(-c2nn(-c3ccc(NC(=O)c4ccc(Cl)c(Cl)c4)cc3)cc2-c2ccncc2)cc1Cl`, the growth was 68.4% with DU-145 prostate; 5.86% (active) in the assay on K-562 leukemia; 43% with MALME-3M melanoma; -16.3% (active) in the assay on MDA-MB-231 breast; -82.1% (active) in the assay with RXF 393 renal; 49.2% in the assay on SF-268 CNS. Moreover, the growth in the assay on SF-295 CNS is -31.5% (active); in the assay with SF-539 CNS, 26%; in the assay on UACC-257 melanoma, 93.3%; in the assay with M14 melanoma, 6.62% (active).
On to `COc1nc2c(cc1S(=O)(=O)c1ccccc1)CCc1c-2cnn1-c1ccccc1Cl`, for which the growth in the assay with DU-145 prostate was 90.8%; in the assay on K-562 leukemia, 54.3%; with MALME-3M melanoma it was 97.4%; in the assay on MDA-MB-231 breast, 70.2%; in the assay on RXF 393 renal it was 52.6%; in the assay with SF-268 CNS, 74.1%. The growth with SF-295 CNS is 63%; with SF-539 CNS, 60.5%; with UACC-257 melanoma, 72.6%; in the assay with M14 melanoma it was 68.9%.
Consider `O=C1CN2CCC1C/C2=C\c1ccnc2c(Cl)cccc12` (centres undefined), for which the growth with DU-145 prostate was 111%; in the assay with K-562 leukemia, 95.7%; with MALME-3M melanoma, 112%; in the assay on MDA-MB-231 breast it was 90.1%; with RXF 393 renal, 107%; with SF-268 CNS, 101%. Also, the growth in the assay on SF-295 CNS is 91.2%; in the assay with SF-539 CNS it was 110%; in the assay on UACC-257 melanoma, 95.2%; in the assay on M14 melanoma, 103%.
As for `COc1ccc(C2=NOC(CC(=O)N(CCO)CCO)C2)cc1OC1CCCC1` (centres undefined), the growth was 105% with DU-145 prostate; 121% in the assay on K-562 leukemia; 111% in the assay with MALME-3M melanoma; 103% in the assay on MDA-MB-231 breast; 102% with RXF 393 renal; 97% in the assay with SF-268 CNS. Further, the growth was 97.1% in the assay on SF-295 CNS, 104% with SF-539 CNS, 102% in the assay with UACC-257 melanoma and 92.2% in the assay with M14 melanoma.
For `Brc1ccc(SCN(CSc2ccc(Br)cc2)Cc2ccccc2)cc1`, the growth was 96.8% in the assay on DU-145 prostate; 81.5% with K-562 leukemia; 104% in the assay with MALME-3M melanoma; 39.8% with MDA-MB-231 breast; 89.9% in the assay on RXF 393 renal; 45.4% with SF-268 CNS. In addition, the growth with SF-295 CNS was 52.3%; in the assay on SF-539 CNS it was 49.8%; in the assay with UACC-257 melanoma, 93.1%; in the assay on M14 melanoma it was 73.7%.
Take `CCOC(=O)c1c(Cl)c2c(n1Cc1cc(OC)cc(OC)c1)-c1oncc1CCC2`: the growth in the assay on DU-145 prostate was 21.5%; in the assay on K-562 leukemia it was 9.73% (active); with MALME-3M melanoma, 22.6%; in the assay on MDA-MB-231 breast, 35.5%; with RXF 393 renal, 21.7%; in the assay on SF-268 CNS, 50.5%. The growth in the assay with SF-295 CNS is 6.63% (active); in the assay on SF-539 CNS, 7.36% (active); in the assay with UACC-257 melanoma, 72.4%; with M14 melanoma, 12.7%.
